Experimental data: PubChem BioAssay AID1159580 (chemical genetic matrix, 2015)
“And” between values parts separate entries of the source, which are not always exact repeats. Equal entries are not always repeated. About 2,000 (36%) of roughly 5,500 compounds were called active. Not shown: some 18% with an inconclusive outcome. Cut-off read from the data, not from the text of the source: active = normalized growth mostly below about 0.91 (no sharp cut-off); inconclusive = no clear call, values can overlap the other calls; inactive = mostly above about 0.92. Some of the results follow.

Assay: chemical genetic growth profiling, strain panel (AID 1159580);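 note: tested at 20 µM; growth read once vehicle control cultures reached saturation at 30 °C; 1 = growth at the plate median or of vehicle wells; lower values mean less growth of the strain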
Settings: S. cerevisiae deletion strains, growth OD

Measured: normalized growth

CC(C)(C)CC(C)(C)c1ccc(OCCOCC[N+](C)(C)Cc2ccccc2)cc1
active: locus YAL021C, strain ccr4, stronger effect = lower value 0.0688 | locus YAL026C, strain drs2, stronger effect = lower value 0.0657 | locus YAL030W, strain snc1, stronger effect = lower value 0.0593 | locus YBL061C, strain skt5, stronger effect = lower value 0.0642 | locus YBR009C, strain hhf1, stronger effect = lower value 0.0641 | locus YBR021W, strain FUR4, stronger effect = lower value 0.749 | locus YBR023C, strain chs3, stronger effect = lower value 0.0641 | locus YBR171W, strain sec66, stronger effect = lower value 0.0804 | locus YBR231C, strain swc5, stronger effect = lower value 0.0684 | locus YBR279W, strain paf1, stronger effect = lower value 0.0627 | locus YCL011C, strain gbp2, stronger effect = lower value 0.0631 | locus YCL016C, strain dcc1, stronger effect = lower value 0.0699 | locus YCL069W, strain vba3, stronger effect = lower value 0.0614 | locus YCR088W, strain abp1, stronger effect = lower value 0.0617 | locus YDL005C, strain med2, stronger effect = lower value 0.0736 | locus YDL040C, strain nat1, stronger effect = lower value 0.0719 | locus YDR001C, strain nth1, stronger effect = lower value 0.0593 | locus YDR069C, strain doa4, stronger effect = lower value 0.0664 | locus YDR137W, strain rgp1, stronger effect = lower value 0.0931 | locus YDR159W, strain sac3, stronger effect = lower value 0.1 | locus YDR195W, strain ref2 0.158 | locus YDR297W, strain sur2, stronger effect = lower value 0.0635 | locus YDR334W, strain swr1, stronger effect = lower value 0.0662 | locus YDR335W, strain msn5, stronger effect = lower value 0.0594 | locus YDR392W, strain spt3, stronger effect = lower value 0.0804 | locus YEL003W, strain gim4, stronger effect = lower value 0.0568 | locus YEL037C, strain rad23, stronger effect = lower value 0.0591 | locus YEL061C, strain CIN8 (second series), stronger effect = lower value 0.0651 | locus YER015W, strain faa2, stronger effect = lower value 0.0671 | locus YER016W, strain bim1, stronger effect = lower value 0.0697 | locus YER111C, strain swi4, stronger effect = lower value 0.0727 | locus YER155C, strain BEM2 (second series), stronger effect = lower value 0.0937 | locus YFR010W, strain ubp6, stronger effect = lower value 0.0726 | locus YGL167C, strain pmr1, stronger effect = lower value 0.837 | locus YGL173C, strain kem1, stronger effect = lower value 0.0679 | locus YGL227W, strain vid30, stronger effect = lower value 0.0676 | locus YGL240W, strain doc1, stronger effect = lower value 0.0832 | locus YGL253W, strain hxk2, stronger effect = lower value 0.058 | locus YHR013C, strain ard1, stronger effect = lower value 0.119 | locus YHR027C, strain rpn1, stronger effect = lower value 0.0623 | locus YHR079C, strain IRE1, stronger effect = lower value 0.167 | locus YHR142W, strain chs7, stronger effect = lower value 0.0755 | locus YJL092W, strain hpr5, stronger effect = lower value 0.0645 | locus YJL095W, strain BCK1 (second series), stronger effect = lower value 0.0585 | locus YJL115W, strain asf1, stronger effect = lower value 0.0787 | locus YJL129C, strain trk1, stronger effect = lower value 0.079 | locus YJL154C, strain vps35, stronger effect = lower value 0.0655 | locus YJL164C, strain tpk1, stronger effect = lower value 0.0649 | locus YJL166W, strain qcr8, stronger effect = lower value 0.0654 | locus YJL187C, strain SWE1, stronger effect = lower value 0.0616 | locus YJR066W, strain TOR1, stronger effect = lower value 0.791 | locus YKL160W, strain elf1, stronger effect = lower value 0.0818 | locus YKR001C, strain vps1, stronger effect = lower value 0.686 | locus YKR026C, strain gcn3, stronger effect = lower value 0.0715 | locus YKR091W, strain srl3, stronger effect = lower value 0.0677 | locus YLL001W, strain dnm1, stronger effect = lower value 0.064 | locus YLL026W, stronger effect = lower value 0.059 | locus YLL041C, strain sdh2, stronger effect = lower value 0.0644 | locus YLR027C, strain aat2, stronger effect = lower value 0.0617 | locus YLR113W, strain HOG1, stronger effect = lower value 0.166 | locus YLR221C, strain rsa3, stronger effect = lower value 0.0654 | locus YLR258W, strain gsy2, stronger effect = lower value 0.0637 | locus YLR262C, strain YPT6 (second series), stronger effect = lower value 0.0738 | locus YLR320W, strain mms22, stronger effect = lower value 0.08 | locus YLR342W, strain FKS1, stronger effect = lower value 0.0831 | locus YLR357W, strain rsc2, stronger effect = lower value 0.132 | locus YLR370C, strain arc18, stronger effect = lower value 0.0619 | locus YLR384C, strain iki3, stronger effect = lower value 0.0611 | locus YML120C, strain ndi1, stronger effect = lower value 0.0599 | locus YMR058W, strain fet3, stronger effect = lower value 0.0666 | locus YMR125W, strain sto1, stronger effect = lower value 0.0985 | locus YMR129W, stronger effect = lower value 0.0605 | locus YMR205C, strain PFK2, stronger effect = lower value 0.112 | locus YMR231W, strain pep5, stronger effect = lower value 0.0717 | locus YNL071W, strain lat1, stronger effect = lower value 0.0629 | locus YNL183C, strain NPR1, stronger effect = lower value 0.73 | locus YNL209W, strain ssb2, stronger effect = lower value 0.0644 | locus YNL248C, strain rpa49, stronger effect = lower value 0.0829 | locus YNL322C, strain KRE1 (second series), stronger effect = lower value 0.0768 | locus YNR049C, strain mso1, stronger effect = lower value 0.0601 | locus YOR001W, strain rrp6, stronger effect = lower value 0.0755 | locus YOR070C, strain gyp1, stronger effect = lower value 0.0589 | locus YOR080W, strain dia2, stronger effect = lower value 0.0709 | locus YOR083W, strain WHI5, stronger effect = lower value 0.0783 | locus YOR106W, strain vam3, stronger effect = lower value 0.0737 | locus YOR231W, strain MKK1, stronger effect = lower value 0.451 | locus YOR265W, strain rbl2, stronger effect = lower value 0.0618 | locus YOR270C, strain vph1, stronger effect = lower value 0.103 | locus YOR290C, strain snf2, stronger effect = lower value 0.0712 | locus YPL051W, strain arl3, stronger effect = lower value 0.0738 | locus YPL078C, strain atp4, stronger effect = lower value 0.0749 | locus YPL106C, strain sse1, stronger effect = lower value 0.108 | locus YPL240C, strain hsp82, stronger effect = lower value 0.0673 | locus YPL256C, strain CLN2, stronger effect = lower value 0.347
0.995 (inactive) and 0.14 (active): locus YHR030C, strain SLT2, stronger effect = lower value
inactive: locus YAL013W, strain DEP1, stronger effect = lower value 0.983 | locus YBR229C, strain ROT2, stronger effect = lower value 1.02 | locus YCL029C, strain bik1, stronger effect = lower value 0.986 | locus YDL035C, strain GPR1, stronger effect = lower value 1.01 | locus YDL074C, strain BRE1, stronger effect = lower value 0.954 | locus YDL101C, strain DUN1, stronger effect = lower value 0.988 | locus YDL134C, strain PPH21, stronger effect = lower value 0.995 | locus YDL185W, strain tfp1, stronger effect = lower value 1 | locus YDL192W, strain arf1, stronger effect = lower value 0.976 | locus YDR101C, strain arx1, stronger effect = lower value 0.991 | locus YDR150W, strain NUM1, stronger effect = lower value 1 | locus YDR162C, strain NBP2, stronger effect = lower value 0.911 | locus YDR318W, strain mcm21, stronger effect = lower value 0.997 | locus YDR388W, stronger effect = lower value 1 | locus YDR502C, strain sam2, stronger effect = lower value 0.988 | locus YEL061C, strain CIN8, stronger effect = lower value 0.999 | locus YER110C, stronger effect = lower value 0.992 | locus YER155C, strain BEM2, stronger effect = lower value 1.03 | locus YER167W, strain BCK2, stronger effect = lower value 1.02 | locus YGL078C, strain dbp3, stronger effect = lower value 0.988 | locus YGL086W, strain mad1, stronger effect = lower value 0.984 | locus YGL248W, strain PDE1, stronger effect = lower value 0.99 | locus YGR078C, strain PAC10, stronger effect = lower value 0.917 | locus YGR135W, strain pre9, stronger effect = lower value 0.994 | locus YGR252W, strain gcn5, stronger effect = lower value 0.98 | locus YHR079C, strain IRE1 (second series), stronger effect = lower value 0.991 | locus YHR094C, strain hxt1, stronger effect = lower value 0.985 | locus YHR129C, strain ARP1, stronger effect = lower value 0.994 | locus YHR200W, strain rpn10, stronger effect = lower value 0.993 | locus YIL066C, strain RNR3, stronger effect = lower value 0.994 | locus YIL073C, strain SPO22, stronger effect = lower value 0.865 | locus YIL125W, strain kgd1, stronger effect = lower value 0.991 | locus YIR030C, strain dcg1, stronger effect = lower value 0.985 | locus YJL134W, strain LCB3, stronger effect = lower value 1 | locus YJL168C, strain set2, stronger effect = lower value 0.999 | locus YJL187C, strain SWE1 (second series), stronger effect = lower value 0.989 | locus YJR043C, strain POL32, stronger effect = lower value 1.03 | locus YKL009W, strain mrt4, stronger effect = lower value 0.965 | locus YKL068W, stronger effect = lower value 1.01 | locus YKL085W, strain MDH1 (second series), stronger effect = lower value 1 | locus YKL085W, strain MDH1, stronger effect = lower value 1 | locus YLR039C, strain RIC1, stronger effect = lower value 0.781 | locus YLR058C, strain SHM2, stronger effect = lower value 0.996 | locus YLR102C, strain apc9, stronger effect = lower value 0.992 | locus YLR262C, strain YPT6, stronger effect = lower value 0.832 | locus YLR268W, strain sec22, stronger effect = lower value 0.974 | locus YLR330W, strain CHS5, stronger effect = lower value 0.993 | locus YLR342W, strain FKS1 (second series), stronger effect = lower value 0.998 | locus YLR371W, strain rom2, stronger effect = lower value 0.992 | locus YLR418C, strain cdc73, stronger effect = lower value 0.871 | locus YML016C, strain PPZ1, stronger effect = lower value 1.01 | locus YML032C, strain rad52, stronger effect = lower value 0.99 | locus YML124C, strain tub3, stronger effect = lower value 0.989 | locus YMR078C, strain ctf18, stronger effect = lower value 0.986 | locus YMR223W, strain ubp8, stronger effect = lower value 0.989 | locus YMR263W, strain SAP30, stronger effect = lower value 0.991 | locus YMR307W, strain GAS1, stronger effect = lower value 1.06 | locus YNL067W, strain RPL9B, stronger effect = lower value 0.977 | locus YNL233W, strain BNI4, stronger effect = lower value 0.984 | locus YNL250W, strain rad50, stronger effect = lower value 0.989 | locus YNL271C, strain bni1, stronger effect = lower value 0.978 | locus YNL298W, strain CLA4, stronger effect = lower value 1.01 | locus YNL307C, strain MCK1, stronger effect = lower value 0.937 | locus YNR052C, strain pop2, stronger effect = lower value 0.99 | locus YOL006C, strain TOP1, stronger effect = lower value 0.864 | locus YOL012C, strain htz1 1.63 | locus YOL147C, strain pex11, stronger effect = lower value 0.985 | locus YOR061W, strain CKA2, stronger effect = lower value 1.01 | locus YOR069W, strain VPS5, stronger effect = lower value 1.01 | locus YOR136W, strain idh2, stronger effect = lower value 0.986 | locus YOR144C, strain elg1, stronger effect = lower value 0.996 | locus YOR184W, strain ser1, stronger effect = lower value 0.954 | locus YOR316C, strain cot1, stronger effect = lower value 0.992 | locus YPL055C, strain LGE1, stronger effect = lower value 0.98 | locus YPL241C, strain CIN2, stronger effect = lower value 1 | locus YPR119W, strain clb2, stronger effect = lower value 0.984 | locus YPR141C, strain kar3, stronger effect = lower value 0.988 | locus YPR163C, strain tif3, stronger effect = lower value 0.981 | locus YPR167C, strain met16, stronger effect = lower value 1.01 | strain wtn01, stronger effect = lower value 0.997
0.912 (inactive) and 0.258 (active): locus YJL095W, strain BCK1, stronger effect = lower value
